High-throughput results as filed in PubChem BioAssay.
tim10-1 inh: growth inhibitors of tim10-1 mutant yeast, primary screen, luminescence, uHTS. AID 463190, 2010. inhibition, % at 20 µM. S. cerevisiae tim10-1 ts strain growth, BacTiter-Glo, 24 h. 330,000 tested, 2.2% active;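 active = inhibition of at least 40%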;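 also: mutant grown at 25 °C; 0% = DMSO wells with yeast and 100% = wells holding no yeast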
NLRP3 yeast inh: NALP3 inflammasome inhibitors in reconstituted yeast, primary screen, luminescence, uHTS | Yeast reconstituted NLRP3/ASC/caspase-1, beta-gal luminescence, 24 h | inhibition, % at 10 µM | 330,000 tested, 0.39% active;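 active = inhibition of 50% or more; inactive = inhibition below 50%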;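 also: plate controls were induced DMSO wells for no effect and uninduced yeast grown without galactose for full effect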
CR mimetic SO: reduction of superoxide in aged yeast, primary screen, HTS. 330,000 tested, 0.18% active. superoxide response (% of plate mean), % at 10 µM. S. cerevisiae aged cells, superoxide DHE fluorescence; stronger effect = lower value. AID 2690, 2010;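 active = superoxide response under a set limit, about three screen SD below normal, cut at about 65% in these data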;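 also: yeast aged for seven days with compound at 30 °C before DHE staining; 100% = average MFI of all compound-treated wells on the plate with controls excluded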
tim23-1 inh: growth inhibitors of tim23-1 mutant yeast, primary screen, luminescence, uHTS. S. cerevisiae tim23-1 growth, BacTiter-Glo luminescence, 24 h. inhibition, % at 20 µM. 330,000 tested, 1.3% active;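 active = growth inhibition of the mutant yeast at or above 50%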;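 also: temperature-sensitive mutant grown at 25 °C; plate controls were DMSO-treated mutant yeast for no effect and medium wells lacking yeast for full effect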
TIM10 inh: growth inhibitors of isogenic TIM10 control yeast, primary screen, counter-screen for tim10-1 yeast inhibitor project, luminescence, uHTS | 330,000 tested, 1.4% active | S. cerevisiae TIM10 strain growth, BacTiter-Glo luminescence, 24 h | AID 463195, 2010 | inhibition, % at 10 µM;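 active = inhibition of 40% or more at the single tested concentration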;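 also: wild-type TIM10 isogenic control strain grown at permissive 25 °C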
TIM10 conf: growth inhibitors of wild-type TIM10 yeast, confirmation, counter-screen for tim10-1 synthetic lethality project, single concentration, luminescence, S. cerevisiae. shares compounds with TIM10 inh. inhibition, % at 10 µM. 4,600 tested, 63% active. S. cerevisiae tim10 strain growth, BacTiter-Glo luminescence, 24 h;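 active = inhibition of yeast growth at or above a set limit in either of two replicates at 10 µM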;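 also: this counterscreen used the strain with wild-type TIM10; 0% = yeast with DMSO and 100% = medium wells lacking yeast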
* = called active by the depositor; x = no result given. The list is not random: actives were taken first. Their share in the collection is about 3.8%.

SMILES	tim10-1 inh	NLRP3 yeast inh	CR mimetic SO	tim23-1 inh	TIM10 inh	TIM10 conf
O=C(O)C1Sc2[nH]c(=O)sc2C2c3cc(Br)ccc3OC(=O)C12 (stereo unspecified)	22	7	103	30	44*	33*
S=C(NCc1ccccc1)NNc1nc2ccccc2[nH]1	27	34	102	-11	-4	x
COc1ccccc1NS(=O)(=O)c1ccc(/C=C/C(=O)O)cc1	-3	24	105	13	2	x
Cc1ccc(CNC(=O)C(CC(C)C)OC(=O)c2ccco2)cc1 (stereo unspecified)	-8	-1	99	22	-24	x
CCN=c1scc(-c2ccccc2)n1/N=C/c1ccccn1	36	12	98	35	45*	24
Cc1cccc2nc(-c3ccccc3)nc(N3CCC(O)(c4ccc(Cl)cc4)CC3)c12	36	27	94	36	43*	55*
CCN(CC)CCSc1nc(O)c(Cc2ccccc2)c(=O)n1-c1ccccc1	3	12	92	-7	-1	x
O=C(CC1CCCC1)Nc1ccc2c(c1)CCC2	10	23	102	28	8	x
Cc1occc1C(=O)Nc1ccc(S(N)(=O)=O)cc1	-25	7	94	-5	-31	x
C=CCN=C1SC(C)(C)C(=O)N1S(=O)(=O)c1ccc(C)cc1	20	-9	94	17	19	x
Cc1ccc(S(=O)(=O)CCC(=O)OCC(=O)N2c3ccccc3CC2C)cc1 (stereo unspecified)	8	-1	99	-7	-11	x
COc1ccccc1NC(=O)Nc1cc(F)ccc1F	29	13	126	40	46*	9
O=C(CCSc1nc(-c2ccco2)cc(C(F)(F)F)n1)N1CCN(c2ccccn2)CC1	36	13	100	33	40*	32*
COc1ccccc1NC(=O)Nc1ccc(Cc2ccncc2)cc1	32	10	107	36	44*	39*
CCN(CC)S(=O)(=O)c1ccc(C)c(NC(=O)CSc2nnnn2C)c1	1	18	98	3	9	x
O=C1Nc2cc3c(cc2C1=O)sc1ccccc13	22	23	105	0	50*	68*
N/C(=N\OC(=O)C1CCCCC1)c1ccncc1	19	-4	98	11	14	x
COc1cc(S(=O)(=O)N2CCN(Cc3ccc4c(c3)OCO4)CC2)ccc1NC(C)=O	23	5	99	7	8	x
CCOC(=O)C1CCN(C(=O)c2ccc3c(c2)NC(=O)/C(=C\c2ccc(C)cc2)S3)CC1	21	25	120	47	41*	-4
NNC(=O)c1cccc(COc2ccc(Br)cc2)c1	39	30	115	46	26	x
CN(C)C1(CNC(=O)c2cccc(S(=O)(=O)Nc3ccc(Br)cc3)c2)CCCCC1	-20	20	109	-63	-25	x
O=C(c1ccco1)N1CCN=C1SCc1cccc(F)c1	-10	7	88	20	96*	-3
COc1cc(/C=C/C(=O)c2ccc(F)cc2)cc(OC)c1OC	39	-15	82	48	42*	42*
Cc1ccccc1-n1c(-c2csc3ccccc23)n[nH]c1=S	35	8	96	32	40*	-30
O=C(NC1CCCCCC1)c1cc(S(=O)(=O)N2CCOCC2)ccc1N1CCCCC1	23	7	127	24	44*	31
SMILES	tim10-1 inh	NLRP3 yeast inh	CR mimetic SO	tim23-1 inh	TIM10 inh	TIM10 conf
C=CCC(=O)NC1CC(C)(C)Cc2c1cnn2-c1ccc(C)cc1 (stereo unspecified)	3	14	98	20	-10	x
COc1ccccc1CCC(=O)Nc1cc(S(=O)(=O)N2CCOCC2)ccc1N1CCCC1	8	18	94	-4	-3	x
O=C(COc1cccc(OC(F)F)c1)Nc1ccc(SC(F)F)cc1	38	34	108	44	50*	39*
COc1ccc(C(=O)NC=C2C(=O)OC(C)(C)OC2=O)cc1	13	0	93	19	4	x
O=C(Nc1ccc(Cc2ccncc2)cc1)c1cccs1	-1	-17	91	34	41*	-5
COC(=O)c1ccccc1NC(=O)C1CCCN(S(=O)(=O)c2ccc(F)cc2)C1 (stereo unspecified)	27	33	95	40	10	x
CCn1c(SCC(N)=O)nc2sc3c(c2c1=O)CCCC3	19	1	118	14	26	x
O=C1C=C(NNC(=O)c2ccncc2)CC(c2ccccc2)C1 (stereo unspecified)	0	14	114	4	2	x
Cc1cccc(C(=O)NCCNc2nc3cc(C)c(C)cc3cc2C)c1	34	-1	114	30	45*	39*
COc1cccc(/C=N/n2cnc3cc(C)c(C)cc32)c1OC	35	22	110	27	42*	36*
Cc1c(Cl)cccc1NC(=S)NCc1ccccc1	30	8	106	28	46*	21
O=[N+]([O-])c1ccc(Sc2nc3ccccc3o2)c([N+](=O)[O-])c1	19	42	109	-183	47*	68*
S=c1[nH]nc(-c2ccc(Br)o2)n1Cc1ccccc1	38	-15	107	46	46*	35*
CN(CC1COc2ccccc2O1)C(=S)Nc1ccccc1F (stereo unspecified)	28	32	92	43	41*	26
O=C(NC(=S)N(CCCCO)C1CCCCC1)c1sc2ccccc2c1Cl	22	14	101	42	43*	14
CCOc1ccc(S(=O)(=O)N/N=C(\C)c2ccc3c(c2)OCO3)cc1	16	11	101	27	7	x
CCOC(=O)Oc1ccc2c(=O)c(Oc3cc(C)cc(C)c3)coc2c1	39	-10	102	44	44*	29
COc1ccc(Cn2c(=O)oc3ccc(C)cc32)cc1	-6	30	83	18	97*	5
COc1ccc(Nc2nc(-c3cccs3)nc3ccccc23)cc1	37	22	113	44	26	x
Cc1cc(C)cc(N(CC(=O)NCCSCc2ccccc2)S(C)(=O)=O)c1	22	11	105	15	9	x
O=C(/C(=N/N=C/c1ccc(O)c(O)c1O)c1ccccc1)c1ccccc1	13	1	105	45	45*	-1
Cc1cc(-c2ccc(N3CCOCC3)cc2)nc2ccccc12	28	25	105	48	58*	64*
CCOC(=O)c1ccc(NC(=O)c2nc[nH]c2C(=O)NCCNC(=O)c2[nH]cnc2C(=O)Nc2ccc(C(=O)OCC)cc2)cc1	15	3	95	10	-1	x
